TDP1 cell noCPT: qHTS for Inhibitors of human tyrosyl-DNA phosphodiesterase 1 (TDP1): qHTS in cells in absence of CPT; DT40 Tdp1-/- hTDP1 cells, no CPT, ATP luminescence, 48 h; Potency, µM (highest dose often 46.2 µM), for the others: at the highest dose activity change, negative = growth inhibition, actives largely listed as inhibitors; 420,000 compounds, 15% hits; note: potency is the fitted concentration of half-maximal effect; nearly all actives have a fitted effect of over 55% in size
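DT40 Tdp1-/-;hTDP1 cells, no CPT (DMSO vehicle only), 400 cells/well; compounds pin-transferred; ≥48 hr, 37 °C; CellTiter-Glo 30 min RT dark, luminescence read.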
LDHA inh: qHTS assay for inhibitors of human lactate dehydrogenase; 480,000 compounds, 0.15% hits; AID 1347041, 2019; activity change, % (values are at about 110 or 230 µM); purified LDHA, NADH/diaphorase-resazurin fluorescence; stronger effect = lower value; in the data active = activity change below about -30%; inconclusive = mostly about -25% to -30%;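 note: plate controls were DMSO wells for no effect and wells without enzyme for full effect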
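Human LDH5 (2 nM) was incubated with 0.06 mM NADH and 0.2 mM pyruvate for 5 min at room temperature in Tris pH 7.4. Remaining NADH was coupled through diaphorase/resazurin, and resorufin fluorescence was read at 0 and 20 min.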
IL-1B inflam inh: qHTS for Inhibitors of Inflammasome Signaling: IL-1-beta AlphaLISA Primary Screen; AID 743279, 2014; activity change, % at 57.5 µM; 360,000 compounds, 4.7% hits; THP-1 LPS/ATP IL-1B secretion, AlphaLISA, 16 h; stronger effect = lower value; in the data active = activity change below about -50%; inconclusive = mostly about -30% to -49%
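Secreted IL-1B measured by AlphaLISA bead assay after 16 h compound exposure of THP-1 cells; compounds (final up to 57.5 uM) added 1 h before LPS (250 ng/mL) and ATP (1.25 mM) stimulation; lower signal means less secretion.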
VP16 counter: VP16 counterscreen qHTS for inhibitors of ROR gamma transcriptional activity. Drosophila S2 Gal4-VP16 UAS-luciferase, luminescence, 20 h. Potency, µM (top dose mostly 53.6 µM), inactives show top-dose activity, negative = inhibition, actives largely listed as inhibitors. 310,000 compounds, 3.5% hits;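 note: Gal4-VP16 expression switched on by copper sulfate through the metallothionein promoter; potency is the fitted concentration of half-maximal effect; nearly all actives have a fitted effect of over 50% in size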
RORgamma inh: qHTS for inhibitors of ROR gamma transcriptional activity; Nuclear receptor ROR-gamma (Mus musculus), P51450; Drosophila S2 Gal4-RORgamma UAS-luciferase reporter, 20 h; Potency, µM (doses to about 53.6 µM), without a hit: at the top dose activity change, negative = inhibition, most hits filed as inhibitors; 310,000 compounds, 5.4% hits; AID 2551, 2010; note: potency is the fitted concentration of half-maximal effect; nearly all actives have a fitted effect of over 60% in size
Target sequence (P51450 whole entry, looked up, the tested form may be a part): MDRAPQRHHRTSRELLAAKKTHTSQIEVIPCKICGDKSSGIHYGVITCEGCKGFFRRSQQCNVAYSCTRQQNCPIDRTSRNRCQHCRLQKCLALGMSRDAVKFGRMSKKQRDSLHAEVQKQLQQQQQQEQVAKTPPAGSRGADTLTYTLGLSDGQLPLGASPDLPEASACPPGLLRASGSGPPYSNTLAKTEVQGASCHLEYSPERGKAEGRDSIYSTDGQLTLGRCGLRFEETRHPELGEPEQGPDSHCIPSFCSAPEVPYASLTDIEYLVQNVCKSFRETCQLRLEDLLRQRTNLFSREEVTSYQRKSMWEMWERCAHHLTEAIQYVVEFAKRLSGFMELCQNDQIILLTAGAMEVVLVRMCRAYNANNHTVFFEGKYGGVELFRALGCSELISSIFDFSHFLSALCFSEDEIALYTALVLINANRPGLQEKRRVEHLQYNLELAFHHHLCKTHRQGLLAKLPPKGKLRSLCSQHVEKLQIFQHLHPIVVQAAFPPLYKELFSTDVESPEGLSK
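Stable Schneider cell line, Gal4 DNA-binding domain fused to ROR gamma, UAS-luciferase. Cmpd 1 hr RT → CuSO4 700 uM final → 20 hr RT → luciferase reagent 10 min → luminescence.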
TDP1 cell CPT: qHTS for Inhibitors of human tyrosyl-DNA phosphodiesterase 1 (TDP1): qHTS in cells in presence of CPT; Potency, µM (doses to about 46.2 µM), for inactives: top-dose activity change, negative = growth inhibition, usual class: inhibitors; 420,000 compounds, 12% hits; chicken DT40 Tdp1-/-;hTDP1 cells + 20 nM CPT, ATP luminescence, 48 h; note: potency is the fitted concentration of half-maximal effect; nearly all actives have a fitted effect of over 55% in size
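Chicken DT40 Tdp1-/- cells complemented with human TDP1, 400 cells/well, exposed to compounds plus 20 nM camptothecin for at least 48 h at 37 C; viability read as ATP content by CellTiter-Glo luminescence.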
Active calls of the source: *; ? = inconclusive; nt = not tested or not shown; [ ] = dose if it differs, or a comment. An excerpt weighted towards active compounds, which were near 18% of everything screened. Unless noted, calls come from the whole dose curve; as a rule, active = well fitted curve in the direction sought with a large enough effect; inconclusive = small, poorly fitted or top-dose-only effect, or another doubt; inactive = no such curve, though single readings can be large; an effect the other way counts as inactive or inconclusive. Unless noted, % is set by controls: 0 for no effect and ±100 for the full control effect.

SMILES	TDP1 cell noCPT	LDHA inh	IL-1B inflam inh	VP16 counter	RORgamma inh	TDP1 cell CPT
CCOC(=O)c1c(NC(=O)CSc2nc3ccccc3c(=O)n2-c2ccc(F)cc2)sc(C(C)=O)c1C	13.1%	-5.5	3.6	-1.6%	-9.9%	-7.0%
COCc1nnc(NC(=O)c2cccc(Cl)c2)s1	nt	5.0	nt	nt	nt	nt
CC(=O)c1cccc(NC(=O)CSc2ncc(C(=O)Nc3ccccc3)c(=O)n2C)c1	7.31µM*	-10.9	3.3	nt	nt	7.31µM*
N#Cc1ccsc1NC(=O)CCN1CCN(C(c2ccccc2)c2ccccc2)CC1	25.9µM*	-9.9	-16.7	-1.9%	-28.6%	29.1µM*
COP(=O)(OC)c1nc(-c2ccc(C)cc2)oc1NCc1ccco1	nt	8.1	nt	nt	nt	nt
CC(=O)N1c2ccccc2[C@H](C)[C@H]1C	3.4%	-1.1	12.5	nt	nt	5.4%
O=C(Nc1cccc(-c2csc(Nc3ccc(Cl)cc3)n2)c1)c1ccccc1	16.4µM*	-3.4	-58.7*	0.8%	17.6%	8.2µM*
Cn1nc([N+](=O)[O-])c(C(C#N)c2ccccn2)c(Cl)c1=O (stereo unspecified)	3.66µM*	-2.0	-102.0*	?	10µM*	5.17µM*
CCn1c(C)c(CCC(=O)NCc2cccc(OC)c2)c(=O)n2nc(-c3ccccc3OC)cc12	nt	3.1	nt	nt	nt	nt
Cc1cc(C)cc(OCCNC(=O)Cn2nc(C)c3ccccc3c2=O)c1	nt	-2.0	nt	nt	nt	nt
CC(=N\NC(=O)c1ccc([N+](=O)[O-])cc1)/C(=N/O)C(=O)Nc1ccccc1	?	-3.3	-5.9	6.31µM*	3.98µM*	?
CCN(CC1CCOC1)C(=O)CCc1c(C)c2ccc(OC)cc2oc1=O (stereo unspecified)	nt	-15.9	nt	nt	nt	nt
O=[N+]([O-])c1ccc2nonc2c1Nc1cc(Cl)ccc1Cl	nt	11.9	nt	nt	nt	nt
O=C(c1cc(-c2ccc(Br)cc2)on1)N1CCOCC1	-16.2%	-3.0	-25.0	?	10µM*	-0.9%
O=C(CC1(C(=O)O)CCCCC1)Nc1ccccc1CO	nt	1.4	nt	nt	nt	nt
COc1cc2c(cc1OC)C(COc1ccccc1OC)N(C(=O)CC(C)C)CC2 (stereo unspecified)	18.4µM*	-3.4	nt	nt	nt	?
CCOP(=O)(c1ccccc1)c1nc(-c2ccccc2C)oc1N1CCCCC1 (stereo unspecified)	13µM*	-3.4	?	-14.1%	-33.5%	13µM*
Fc1cccc(CNc2ncnc3cc(Cl)ccc23)c1F	10.3µM*	-3.6	15.3	?	42.4%	16.4µM*
O=C(NCCc1ccco1)C1CCN(S(=O)(=O)c2ccccc2)CC1	nt	-14.2	nt	nt	nt	nt
O=C(Nc1cccc(-c2csc(Nc3ccccc3)n2)c1)c1cc([N+](=O)[O-])cc(C(F)(F)F)c1	?	1.9	-22.0	1.1%	?	?
Cc1ccccc1-c1nc(S(=O)(=O)c2ccccc2)c(NCCN2CCOCC2)o1	?	-0.8	-24.9	nt	nt	?
Cc1cc(C)cc(N(C(=O)CCC(=O)Nc2cc(C)on2)C(C(=O)NC2CCCC2)c2ccco2)c1 (stereo unspecified)	20.6µM*	-8.3	-4.6	12.8%	13.1%	?
Cc1ccc(CN2CCC(CNC(=O)C3CCCN(c4ncnc5c4nc4n5CCCCC4)C3)CC2)cc1 (stereo unspecified)	?	-1.5	-65.7*	2.0%	0.5%	?
Cc1c(-c2ccccc2)nc2c(C)cc(Br)cc2c1C(=O)NC1CCCCC1	nt	-1.8	nt	nt	nt	nt
Cc1cc(N2CCN(C)CC2)nc2ccc(NC(=O)c3ccc(C(C)(C)C)cc3)cc12	4.61µM*	4.1	nt	nt	nt	7.31µM*
